Source: PubChem BioAssay (NCI)
This is part of a sample that, as a whole, favours compounds with a hit. Of some 83,000 tested, about 20% had one in any assay.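 A percent growth of 40 corresponds to 60% growth inhibition; 0 means no net growth; -100 means all cells died. Active threshold: below 10.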 The source made the active and inactive calls.

The compounds below were run on HT29 colon (assay: NCI-60 one-dose screen, 48 h (100 = growth as untreated, 0 = no growth, -100 = all killed)). Details: 10 µM unless noted.

| SMILES | growth |
| --- | --- |
| COc1ccc(/C=N/Nc2c3ccccc3nc3ccccc23)cc1 | 93.9% (inactive) |
| CC1(C)CC[C@]23CC[C@]4(C)[C@H](CC[C@@H]5[C@@]6(C)C/C(=C/O)C(=O)C(C)(C)[C@@H]6CC[C@]54C)[C@H]2[C@H]1OC3 | 100% (inactive) |
| CS(=O)(=O)Nc1cc(-c2ccc3ncnc(Nc4ccc5c(cnn5Cc5ccccc5F)c4)c3c2)cnc1Cl | 51% (inactive) |
| Cc1nc2sc(C(=O)Nc3cccc4ccccc34)c(N)c2cc1C(=O)c1ccccc1 | 14.7% (inactive) |

The compounds below were run on SNB-75 CNS in the same assay as above. Details: 10 µM unless noted.

| SMILES | growth |
| --- | --- |
| COc1cc(-c2ccc[nH]2)[nH]c1/C=C1\N=C(C)C(CC(=O)OCC(C)(C)C)=C1C | -23.8% (active) |
| N#Cc1c(-c2ccc(Br)cc2)nc2c(N=Nc3ccc(S(N)(=O)=O)cc3)c(N)nn2c1N | 56.9% (inactive) |
| O=[N+]([O-])c1ccccc1Nc1ccc2ccccc2c1 | 62.9% (inactive) |
| c1ccc(Nc2nc3c(s2)CCc2c[nH]cc2-3)nc1 | 88.7% (inactive) |
| COc1ccc2cc(C(=O)N3CCC([C@@H](C)C(=O)NCc4ccc5c(c4)OCO5)CC3)[nH]c2c1 | -37.6% [50 µM] (active) |
| Nc1cc(C(=O)O)cc(-n2c(O)c(C=C3N=c4ccccc4=N3)sc2=S)c1 | 80.7% (inactive) |
| CC1(C)N=C(N)N=C(N)N1c1cc(Cl)ccc1Cl | 118% (inactive) |
| CC/C(=C(\c1ccc(Cl)cc1)c1ccc(OCCN2CCCCC2)cc1)c1ccc(O)cc1 | 40.5% (inactive) |
| O=C1O[C@@H](c2ccccc2Cl)[C@@H]2c3cc4c(cc3CCN12)OCO4 | 91.7% (inactive) |
| C=CCn1cc(-c2nc3ccccc3s2)c2cc(-c3ccc4c5c(cccc35)C(=O)N(CCO)C4=O)ccc21 | 98.9% (inactive) |
| CCOC(=O)C#Cc1c(C(=O)OCC)nnn1[C@@H]1O[C@H](COC)[C@@H](OC)[C@H]1OC | 72.9% (inactive) |
| O=C(/C=C/c1ccccc1Cl)c1cccc(OCCCCOc2cccc(C(=O)/C=C/c3ccccc3Cl)c2)c1 | 86% (inactive) |
| Nc1nc2ccccc2c2c(=O)c3cc(Cl)ccc3sc12 | 91.2% (inactive) |
| C=CC(=O)Nc1cccc(Oc2nccc(Nc3nnc(-c4ccc(Br)cc4)s3)n2)c1 | 87.5% (inactive) |
| CC/C(=C(/c1ccc(O)cc1)c1ccc(OCCN2CCCCC2)cc1)c1ccc(OC)cc1 | 74.1% (inactive) |
| CNC(=O)c1cc(Oc2ccc3c(c2)sc2nc(-c4ccc(NC(=O)[C@@H](NC(=O)OC)C(C)C)cc4)cn23)ccn1 | 99.5% (inactive) |
| Cn1c(=O)[nH]c(=O)c2nc3c(nc21)-c1ccccc1C3=O | 88.9% (inactive) |
| COC1C(O)CC(OC2CC(OC3CC(O[C@@H]4C(=O)c5c(cc6cc(OC7CC(OC8CC(O)C(O)C(C)O8)C(O)C(C)O7)c(C)c(O)c6c5O)CC4[C@H](OC)C(=O)O)OC(C)C3O)OC(C)C2O)OC1C (some centres undefined) | -22.7% (active) |
| N#CC1=C(N)Oc2c(sc3c(F)cccc23)C1c1ccc([N+](=O)[O-])cc1 (centres undefined) | -35.3% (active) |
| COc1ccc(/C=C(/C(=O)N2CCNCC2)c2cc(OC)c(OC)c(OC)c2)cc1O | 28.1% (inactive) |

| SMILES | growth |
| --- | --- |
| Cc1ccc(NC(=O)c2cc3ccccc3cc2O)c(C)c1 | 96.8% (inactive) |
| N#Cc1c(-c2ccccc2)nc2c(c(-c3ccccc3)nn2-c2ccccc2)c1-c1ccc(N2CCCCC2)cc1 | 84.2% (inactive) |
| O=C(Nc1ccccc1O)c1ccc(CNc2ccnc(C(F)(F)F)c2)cc1 | 55.9% (inactive) |
| COc1cc(/C=C2\C(=O)N(CCCOc3cc(O)c4c(=O)cc(-c5ccccc5)oc4c3)c3ccccc32)cc(OC)c1O | 47.6% (inactive) |
| CN1C(=O)N2CN3CCCN(C3)CN3C(=S)NC1C23 (centres undefined) | 93.4% (inactive) |
| O=c1oc2ccccc2cc1-c1nn(-c2ccccc2)cc1-c1nn[nH]n1 | 76.2% (inactive) |
| COc1cc(OC)c2c(=O)c3c(CC=C(C)C)cc(OC)c(O)c3oc2c1 | 60% (inactive) |
| COC(=O)c1c2c(c[n+]([O-])c1C)C(=O)C=C(NCc1ccccc1)C2=O | -97.3% (active) |
| N#C/C(=C\c1ccc(-c2cccc(Cl)c2)o1)C(=O)Nc1ncc(Cc2ccc(Cl)cc2)s1 | -3.05% (active) |
| O=C(/C=C/c1ccccc1)c1ccc(-n2cc(CN3CCN(c4cc5c(cc4F)c(=O)c(C(=O)O)cn5C4CC4)CC3)nn2)cc1 | 72.3% (inactive) |
| N#Cc1ccc(/C=C/c2cn(-c3ccccc3)nc2-c2cccc([N+](=O)[O-])c2)cc1 | 27.3% (inactive) |
| c1ccc(Cn2cc3c(c2-c2ccccc2)CCc2cnoc2-3)cc1 | 4.38% (active) |
| NCCCNc1nc2ccccc2c2c(=O)c3cc(Cl)ccc3sc12 | 47.9% (inactive) |
| Cc1cc(C)c2c(c1)N(C)c1ncnc(-n3c(C)nc4cc(C)ccc43)c1CC2C (centres undefined) | 29.4% (inactive) |
| CSc1ccc2c3c(n(CCCn4ccnc4)c(=O)c2c1)-c1ccccc1C3=O | 51.6% (inactive) |
| COc1ccc(C(=O)/C=C/c2ccccc2)cc1S(N)(=O)=O | 87.2% (inactive) |
| COc1ccc(/C=N/Nc2c3ccccc3nc3ccccc23)cc1 | 93.4% (inactive) |
| CC1(C)CC[C@]23CC[C@]4(C)[C@H](CC[C@@H]5[C@@]6(C)C/C(=C/O)C(=O)C(C)(C)[C@@H]6CC[C@]54C)[C@H]2[C@H]1OC3 | 104% (inactive) |
| CS(=O)(=O)Nc1cc(-c2ccc3ncnc(Nc4ccc5c(cnn5Cc5ccccc5F)c4)c3c2)cnc1Cl | -15.7% (active) |
| Cc1nc2sc(C(=O)Nc3cccc4ccccc34)c(N)c2cc1C(=O)c1ccccc1 | 11.9% (inactive) |
